High-throughput results (PubChem BioAssay)
In the library only some 6.2% were active in any assay of this set; here they are far more common.
Luc counter: Counterscreen for Luciferase (Kinase-Glo TM) Inhibition | Kinase-Glo luciferase, ATP luminescence, 8 min | Luciferin 4-monooxygenase (Photuris pensylvanica), Q27757 | Potency, µM (top dose mostly 38.3 µM), without a hit: at the highest dose activity change, negative = inhibition, hits mostly inhibitors | actives 0.28% (n = 200,000); also: nearly all actives have a fitted effect of over 60% in size
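Luminescence was the read-out, taken after 8-minute incubation at ambient temperature. Luciferase turned over luciferin with 10 uM ATP in imidazole pH 7.2 buffer containing KCl, MgCl2, Tween 20 and BSA.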
RORgamma inh: qHTS for inhibitors of ROR gamma transcriptional activity. Nuclear receptor ROR-gamma (Mus musculus), P51450. Drosophila S2 Gal4-RORgamma UAS-luciferase reporter, 20 h. Potency, µM (top dose mostly 53.6 µM), for the others: top-dose activity change, negative = inhibition, hits mostly inhibitors. actives 5.4% (n = 310,000); also: nearly all actives have a fitted effect of over 60% in size
Target sequence (P51450 whole entry, looked up, the tested form may be a part): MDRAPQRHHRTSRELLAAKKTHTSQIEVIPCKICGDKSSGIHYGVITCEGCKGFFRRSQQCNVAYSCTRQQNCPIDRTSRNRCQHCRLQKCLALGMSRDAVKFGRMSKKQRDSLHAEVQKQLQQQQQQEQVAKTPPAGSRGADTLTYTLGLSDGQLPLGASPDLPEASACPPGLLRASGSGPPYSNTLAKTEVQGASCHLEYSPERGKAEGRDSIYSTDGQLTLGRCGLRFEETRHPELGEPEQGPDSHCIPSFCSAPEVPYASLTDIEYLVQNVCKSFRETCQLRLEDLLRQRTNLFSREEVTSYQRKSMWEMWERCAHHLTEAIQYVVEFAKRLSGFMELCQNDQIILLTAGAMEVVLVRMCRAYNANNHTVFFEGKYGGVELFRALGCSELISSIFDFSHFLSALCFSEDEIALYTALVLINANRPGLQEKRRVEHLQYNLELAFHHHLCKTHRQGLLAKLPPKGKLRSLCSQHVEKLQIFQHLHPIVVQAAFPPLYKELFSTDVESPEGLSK
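Read-out: Photinus luciferase luminescence; inhibitors lower reporter signal. Insect Schneider cells with Gal4-ROR gamma fusion under metallothionein promoter, UAS reporter; 700 uM final copper sulfate induction, 20 hr, ambient temperature.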
VP16 counter: VP16 counterscreen qHTS for inhibitors of ROR gamma transcriptional activity. Drosophila S2 Gal4-VP16 UAS-luciferase, luminescence, 20 h. Potency, µM (titrated, usually from 53.6 µM), for inactives: at the highest dose activity, negative = inhibition, most hits filed as inhibitors. actives 3.5% (n = 310,000);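 also: Gal4-VP16 expression switched on by copper sulfate through the metallothionein promoter; nearly all actives have a fitted effect of over 50% in size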
An asterisk follows results filed as active; ! = repeats disagree; [ ] = dose if it differs, or a comment. Calls follow the shape of the dose curve; as a rule, active = well fitted curve in the direction sought with a large enough effect; inconclusive = small, poorly fitted or top-dose-only effect, or another doubt; inactive = no such curve, though single readings can be large; an effect the other way counts as inactive or inconclusive. % is scaled to controls: 0 for no effect and ±100 for the full control effect; potency is read from the fitted curve at half-maximal effect.

How did CCCn1c(NC(=O)c2ccc(C)cc2)nc2ccccc21 do in these assays?
Luc counter: 0%; RORgamma inh: 2.2µM*; VP16 counter: 0.63µM*

Results for COC(=O)CSc1nnc(-c2ccccc2O)n1-c1ccc(C)cc1 ?
Luc counter: -1%; RORgamma inh: inconclusive; VP16 counter: inconclusive

What do the screens show for `CC(/C=C/c1ccccc1)=N\NC(=O)c1cc(C)[nH]n1`?
Luc counter: 0%; RORgamma inh: inconclusive; VP16 counter: -6%

What do the screens show for `COc1ccc(OC)c(/C=C/C(=O)OCC(=O)c2c(N)n(C)c(=O)n(C)c2=O)c1`?
Luc counter: 1%; RORgamma inh: 11%; VP16 counter: -2%

Results for O=C(c1ccc(O)cc1)c1ccc(C(=O)c2ccc(O)cc2)cc1 ?
Luc counter: -3%; RORgamma inh: inconclusive; VP16 counter: inconclusive

Results for FC(F)(F)c1cccc(NC(=S)NCc2ccccn2)c1 ?
Luc counter: 0%; RORgamma inh: 3.5µM*; VP16 counter: 7.1µM*

Results for S=C1CSc2ccccc2N1 ?
Luc counter: -1%; RORgamma inh: 3.5µM*; VP16 counter: 7.9µM*

What do the screens show for `O=C(/C=C/c1ccc(S(=O)(=O)N2CCOCC2)cc1)N1CCN(c2ccccc2)CC1`?
Luc counter: -1%; RORgamma inh: 19%; VP16 counter: -17%

What do the screens show for `S=C(NCCN1CCCCC1)Nc1ccc(Br)cc1`?
RORgamma inh: inconclusive; VP16 counter: -9%

Results for CN(C(=O)c1ccc(OCC=C(c2ccccc2)c2ccccc2)cc1)c1ccccc1I ?
RORgamma inh: -14%; VP16 counter: -10%

How did COCCNC(=S)Nc1ccccn1 do in these assays?
Luc counter: 1%; RORgamma inh: 18µM*; VP16 counter: inconclusive

Results for CCc1ccc(-c2nc(CS(=O)CC(=O)NCc3ccco3)c(C)o2)cc1 (configuration not stated) ?
RORgamma inh: 6%; VP16 counter: -7%

Results for CC(=O)N1CCC2(CC1)CCN(c1cccc(-c3ccccc3)c1)CC2 ?
Luc counter: 1%; RORgamma inh: 29%; VP16 counter: -10%

Results for COc1ccc(C(=O)Nc2ccc(N3CCN(C)CC3)cc2)cc1[N+](=O)[O-] ?
Luc counter: -3%; RORgamma inh: 1%; VP16 counter: 3%

How did Cc1cccc(C)c1NC(=S)N/N=C/c1c(Cl)cccc1Cl do in these assays?
Luc counter: -4%; RORgamma inh: 0.5µM*; VP16 counter: 2.5µM*

Results for CCOc1ccc(/C=N/NC2=NCCCCC2)cc1 ?
Luc counter: 1%; RORgamma inh: 1%; VP16 counter: 5%

How did COc1ccccc1NC(=O)CSc1nnc(COc2ccccc2OC)n1C do in these assays?
Luc counter: 1%; RORgamma inh: -3%; VP16 counter: -3%

How did COc1ccc(CNC(=O)Nc2ccc(C)cc2C)cc1 do in these assays?
Luc counter: -2%; RORgamma inh: -20%; VP16 counter: inconclusive

How did CCCCc1ccc(N=N/C(C(=O)Nc2cc(OC)c(NC(C)=O)cc2OC)=C(/C)O)cc1 do in these assays?
Luc counter: -3%; RORgamma inh: 7%; VP16 counter: -8%

Results for O[C@@H]1CN(C2CCCCC2)CC[C@H]1N1CCN(CCc2ccccc2)CC1 ?
RORgamma inh: -16%[1.91 µM]; VP16 counter: -4%

How did Cc1nc(Nc2ccccc2)sc1C(=O)Nc1ccccc1 do in these assays?
RORgamma inh: inconclusive; VP16 counter: 9%

What do the screens show for `O=C(COc1ccccc1)Nc1nccs1`?
Luc counter: 10µM*; RORgamma inh: 13µM*; VP16 counter: inconclusive

How did CC1=Nn2c(nc(-c3ccccc3)c2-c2ccccc2)NC(=O)C1Br (configuration not stated) do in these assays?
Luc counter: 6%; RORgamma inh: -1%; VP16 counter: -9%

What do the screens show for `CSc1ccc(/C=N/NC(=O)c2ccc(O)cc2)cc1`?
Luc counter: 13µM*; RORgamma inh: 0.56µM*; VP16 counter: 2.2µM*

How did O=C(C1=C[C@H](c2ccccc2)C[C@H](OCc2ccc(CO)cc2)O1)N1CCCCCCC1 do in these assays?
RORgamma inh: -5%; VP16 counter: 1%

Results for CCN1C(C)=C(C(=O)OC)C(c2ccccc2)N2C(=O)[C@@]3(C(=O)OC)O[C@@]12C1C(=O)CCCC13 (some centres not stated) ?
RORgamma inh: 1%[10 µM]; VP16 counter: -1%[10 µM]

What do the screens show for `Cc1c(NC(=O)c2c(N)n(-c3ccccc3)c3nc4ccccc4nc23)c(=O)n(-c2ccccc2)n1C`?
Luc counter: 1%; RORgamma inh: 1%; VP16 counter: -1%

What do the screens show for `COc1cccc(/C=N/NC(=O)c2ccc(-c3ccccc3)cc2)c1O`?
Luc counter: 4%; RORgamma inh: 0.71µM*; VP16 counter: 3.2µM*

Results for CCOC(=O)c1ccc(NC(=S)N2CCCC(C(=O)N3CCCC3)C2)cc1 (configuration not stated) ?
RORgamma inh: -24%; VP16 counter: 2%

What do the screens show for `COc1ccc(Sc2nc(-c3ccccn3)ncc2OC)cc1`?
Luc counter: -2%; RORgamma inh: 2.2µM*; VP16 counter: 8.9µM*

Results for COc1ncc2nc(-c3cc(F)cc(F)c3)c(=O)n(C3CC3)c2n1 ?
Luc counter: -3%; RORgamma inh: 14%; VP16 counter: 8%

What do the screens show for `O=C(c1cn(-c2ccccc2)nc1-c1cccs1)N1CCN(c2ccccn2)CC1`?
Luc counter: 1%; RORgamma inh: 30%; VP16 counter: 2%

How did CC(C)Cn1cc(F)c(=O)n(CC(C)C)c1=O do in these assays?
Luc counter: -2%; RORgamma inh: -6%; VP16 counter: -5%

What do the screens show for `CCc1ccc2nc(Nc3ccc(OC)cc3OC)c(C#N)cc2c1`?
Luc counter: -2%; RORgamma inh: 0%; VP16 counter: -11%

Results for NC1=NN=C(N2N=C(c3ccccc3)CC2(O)C(F)(F)F)n2ncnc2C1 (configuration not stated) ?
Luc counter: 2%; RORgamma inh: 13µM*; VP16 counter: inconclusive

How did COc1ccc(S(=O)(=O)Nc2cc(Sc3ncn[nH]3)c(O)c3ccccc23)cc1 do in these assays?
Luc counter: -1%; RORgamma inh: 5µM*; VP16 counter: 7.1µM*

Results for Cc1ccc(/C=N/Nc2ccc3c(C(F)(F)F)cc(C(F)(F)F)nc3n2)cc1 ?
Luc counter: 0%; RORgamma inh: -30%; VP16 counter: 0%

What do the screens show for `CC(C)NC(=O)c1onc(CSc2cccc3ccccc23)c1C(=O)O`?
Luc counter: -1%; RORgamma inh: 18µM*; VP16 counter: inconclusive

What do the screens show for `Cc1ccc(C(=O)NCCNS(=O)(=O)c2ccccc2)cn1`?
RORgamma inh: -15%; VP16 counter: 2%

What do the screens show for `Cc1ccc(S(=O)(=O)N2CCCC2C(=O)NCc2ccncc2)cc1` (configuration not stated)?
RORgamma inh: -17%; VP16 counter: inconclusive

What do the screens show for `CCc1ccc(CCC(=O)Nc2ncc(Cc3ccccc3Cl)s2)o1`?
Luc counter: 3%; RORgamma inh: inconclusive; VP16 counter: inconclusive

Results for Cc1nc(NC(=O)c2cc3c(s2)CCCCC3)sc1C(=O)N(C)C ?
Luc counter: 0%; RORgamma inh: 16%; VP16 counter: 21%

How did CCOC(=O)NC(=S)Nc1ccc(C(C)(C)C)cc1 do in these assays?
RORgamma inh: 2µM*; VP16 counter: 10µM*
